Source: PubChem BioAssay (NCI)
This is part of a sample that, as a whole, favours compounds with a hit. Of some 83,000 tested, about 20% had one in any assay.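 A percent growth of 40 corresponds to 60% growth inhibition; 0 means no net growth; -100 means all cells died. Active threshold: below 10.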 Active and inactive are the calls of the source.

Experiments:
Assay in all cases: NCI-60 one-dose screen, 48 h (100 = growth as untreated, 0 = no growth, -100 = all killed)
Settings in all cases: 10 µM unless noted
HCT-15 colon = system: HCT-15 colon
HT29 colon = system: HT29 colon
SNB-75 CNS = system: SNB-75 CNS
SNB-19 CNS = system: SNB-19 CNS
U251 CNS = system: U251 CNS
PC-3 prostate = system: PC-3 prostate
SK-MEL-5 melanoma = system: SK-MEL-5 melanoma
UACC-62 melanoma = system: UACC-62 melanoma
LOX IMVI melanoma = system: LOX IMVI melanoma
SK-MEL-28 melanoma = system: SK-MEL-28 melanoma

Measured: growth

COc1ccccc1N1CCCCC1
inactive: HCT-15 colon 102% | HT29 colon 101% | SNB-75 CNS 99.4% | SNB-19 CNS 95.2% | U251 CNS 108% | PC-3 prostate 98.8% | SK-MEL-5 melanoma 108% | UACC-62 melanoma 96.3% | LOX IMVI melanoma 100% | SK-MEL-28 melanoma 102%

O=C(Nc1ccccc1O)c1ccc(CNC(=O)c2sccc2Nc2ccnc(C(F)(F)F)c2)cc1
inactive: HCT-15 colon 47.6% | HT29 colon 53% | SNB-75 CNS 36.9% | SNB-19 CNS 68.9% | U251 CNS 40.6% | PC-3 prostate 35.2% | SK-MEL-5 melanoma 25.1% | UACC-62 melanoma 27.7% | LOX IMVI melanoma 53.6% | SK-MEL-28 melanoma 63.6%

COc1ccc(C/C(C)=C(\c2ccc(Cl)cc2)c2ccc(OCCN3CCCCC3)cc2)cc1
inactive: HCT-15 colon 84.3% | HT29 colon 81.2% | SNB-75 CNS 89.3% | SNB-19 CNS 93.5% | U251 CNS 92.1% | PC-3 prostate 94.6% | SK-MEL-5 melanoma 107% | UACC-62 melanoma 83.8% | LOX IMVI melanoma 104% | SK-MEL-28 melanoma 101%

CC(=O)Oc1ccc(/C(=C(\C)c2ccc(Cl)cc2)c2ccc(OCCN3CCCCC3)cc2)cc1
active: HCT-15 colon -16.3% | HT29 colon -25.9% | LOX IMVI melanoma -65% | SK-MEL-28 melanoma -48.5%
inactive: SNB-75 CNS 41.7% | SNB-19 CNS 42.2% | U251 CNS 18.3% | PC-3 prostate 28.1% | SK-MEL-5 melanoma 37.1% | UACC-62 melanoma 42.8%

O=C1NC2(Nc3ccccc31)C(=O)Nc1c(Cl)cc(Cl)cc12 (stereo not given)
inactive: HCT-15 colon 108% | HT29 colon 107% | SNB-75 CNS 80% | SNB-19 CNS 104% | U251 CNS 104% | PC-3 prostate 103% | SK-MEL-5 melanoma 99.9% | UACC-62 melanoma 101% | LOX IMVI melanoma 95.9% | SK-MEL-28 melanoma 118%

C1CN(SSN2CCOCC2)CCO1
active: HT29 colon -50.6% [100 µM] | U251 CNS -28% [100 µM] | LOX IMVI melanoma -41% [100 µM] | SK-MEL-28 melanoma -43.3% [100 µM]
inactive: HCT-15 colon 19.2% [100 µM] | SNB-75 CNS 48.3% [100 µM] | SNB-19 CNS 67% [100 µM] | PC-3 prostate 31.2% [100 µM] | SK-MEL-5 melanoma 25.7% [100 µM] | UACC-62 melanoma 19.8% [100 µM]

COC(=O)c1nc(-c2ccccc2)oc1S(=O)(=O)Cc1ccccc1
inactive: HCT-15 colon 62.2% | HT29 colon 49.4% | SNB-75 CNS 84.8% | SNB-19 CNS 96.2% | U251 CNS 94.2% | PC-3 prostate 91.6% | SK-MEL-5 melanoma 93.4% | UACC-62 melanoma 91.1% | LOX IMVI melanoma 61.1% | SK-MEL-28 melanoma 95.5%

COc1cc(OC)c(NC(=O)c2cc3ccccc3cc2O)cc1Cl
inactive: HCT-15 colon 48.5% | HT29 colon 101% | SNB-75 CNS 86.9% | SNB-19 CNS 51% | U251 CNS 17.7% | SK-MEL-5 melanoma 51.4% | LOX IMVI melanoma 24.2% | SK-MEL-28 melanoma 53.6%
active: PC-3 prostate -0.247% | UACC-62 melanoma 3.04%

CSc1oc(C)nc1[P+](c1ccccc1)(c1ccccc1)c1ccccc1
inactive: HCT-15 colon 104% | HT29 colon 53.9% | SNB-75 CNS 75.9% | SNB-19 CNS 45% | U251 CNS 42.2% | PC-3 prostate 52.1% | UACC-62 melanoma 47.2% | LOX IMVI melanoma 28.7% | SK-MEL-28 melanoma 61.1%
active: SK-MEL-5 melanoma -9.07%

CN1C(=O)/C(=C\c2c(Cl)cccc2Cl)c2ccccc21
inactive: HCT-15 colon 67% | HT29 colon 84.5% | SNB-75 CNS 61.3% | SNB-19 CNS 80% | U251 CNS 88.4% | PC-3 prostate 95% | SK-MEL-5 melanoma 86.5% | UACC-62 melanoma 71.2% | LOX IMVI melanoma 82.5% | SK-MEL-28 melanoma 94.4%

O=C(NNC(=O)c1ccc(NC(=O)c2ccccn2)cc1)Nc1ccc([N+](=O)[O-])cc1
inactive: HCT-15 colon 100% | HT29 colon 110% | SNB-75 CNS 81.4% | SNB-19 CNS 83.6% | U251 CNS 78.5% | PC-3 prostate 94.5% | SK-MEL-5 melanoma 102% | UACC-62 melanoma 94% | LOX IMVI melanoma 105% | SK-MEL-28 melanoma 99%

Cc1[nH]c(=O)[nH]c(=O)c1Br
inactive: HCT-15 colon 106% | HT29 colon 131% | SNB-75 CNS 91.6% | SNB-19 CNS 98% | U251 CNS 98.2% | PC-3 prostate 97.9% | SK-MEL-5 melanoma 112% | UACC-62 melanoma 97.3% | LOX IMVI melanoma 104% | SK-MEL-28 melanoma 114%

COC(=O)CC[C@@H]1O[C@@H](c2cccc(C(F)(F)F)c2)[C@@H](O)[C@H]1O
inactive: HCT-15 colon 101% | HT29 colon 97.8% | SNB-75 CNS 92.5% | SNB-19 CNS 107% | U251 CNS 102% | PC-3 prostate 97.8% | SK-MEL-5 melanoma 98% | UACC-62 melanoma 104% | LOX IMVI melanoma 97.4% | SK-MEL-28 melanoma 105%

CCOc1nc(-c2ccccc2)cc2c(O)c(C(=O)N/N=C/c3ccccc3)[nH]c(=O)c12
inactive: HCT-15 colon 104% | HT29 colon 105% | SNB-75 CNS 122% | SNB-19 CNS 105% | U251 CNS 106% | PC-3 prostate 93.5% | SK-MEL-5 melanoma 102% | UACC-62 melanoma 103% | LOX IMVI melanoma 109% | SK-MEL-28 melanoma 114%

O=C(Nc1cccc2ccccc12)NC1CC1
inactive: HCT-15 colon 112% | HT29 colon 114% | SNB-75 CNS 83.6% | SNB-19 CNS 107% | U251 CNS 101% | PC-3 prostate 97.4% | SK-MEL-5 melanoma 103% | UACC-62 melanoma 99.8% | LOX IMVI melanoma 101% | SK-MEL-28 melanoma 105%

Cn1c(=O)cc2c3c(c(NCCCO)ccc31)C(=O)c1ccccc1-2
inactive: HCT-15 colon 39.5% | HT29 colon 23.1% | SNB-75 CNS 39.3% | SNB-19 CNS 47.3% | U251 CNS 37.5% | PC-3 prostate 45.2% | SK-MEL-5 melanoma 40.2% | UACC-62 melanoma 40.4% | LOX IMVI melanoma 26.6% | SK-MEL-28 melanoma 71.4%

Cn1ccc(=O)c(C(=O)Nc2nsc3ccc([N+](=O)[O-])cc23)c1
inactive: HCT-15 colon 54.9% | HT29 colon 68.2% | SNB-75 CNS 72.1% | SNB-19 CNS 91.3% | U251 CNS 63.1% | PC-3 prostate 56.8% | SK-MEL-5 melanoma 87.4% | UACC-62 melanoma 32.6% | LOX IMVI melanoma 51.3% | SK-MEL-28 melanoma 78.3%

COCCOc1cc2ncnc(N3CCN(c4cc(S(C)(=O)=O)c(C)cc4Cl)CC3)c2cc1OCCOC
inactive: HCT-15 colon 95.7% | HT29 colon 94.4% | SNB-75 CNS 98.8% | SNB-19 CNS 96.8% | U251 CNS 85.3% | PC-3 prostate 81.5% | SK-MEL-5 melanoma 77% | UACC-62 melanoma 94.2% | LOX IMVI melanoma 93.5% | SK-MEL-28 melanoma 107%

COc1ccc(-c2cc(-c3cc(OC)c(OC)c(OC)c3)c(C#N)c(=O)n2CCCCC(=O)NO)cc1
active: LOX IMVI melanoma 9.19%
inactive: HCT-15 colon 38.4% | HT29 colon 77.9% | SNB-75 CNS 25.5% | SNB-19 CNS 77.5% | U251 CNS 61.3% | PC-3 prostate 61% | SK-MEL-5 melanoma 57.7% | UACC-62 melanoma 60.7% | SK-MEL-28 melanoma 76.8%

CCOC(=O)C1=C(C)NC(=O)NC1c1c(Cl)n(CCCl)c2ccccc12 (stereo not given)
inactive: HCT-15 colon 99.6% | HT29 colon 107% | SNB-75 CNS 85.4% | SNB-19 CNS 100% | U251 CNS 94.4% | PC-3 prostate 91.7% | SK-MEL-5 melanoma 102% | UACC-62 melanoma 85.4% | LOX IMVI melanoma 92.6% | SK-MEL-28 melanoma 108%

N#CC1=C(N)Oc2c(c(=O)[nH]c3ccc(Cl)cc23)C12C(=O)c1ccccc1C2=O
inactive: HCT-15 colon 98.6% | HT29 colon 108% | SNB-75 CNS 76.5% | SNB-19 CNS 91.6% | U251 CNS 99.4% | PC-3 prostate 91.6% | SK-MEL-5 melanoma 95.9% | UACC-62 melanoma 89.4% | LOX IMVI melanoma 99.6% | SK-MEL-28 melanoma 104%

Nc1c(C(=O)Nc2ccccc2F)sc2nc3c(cc12)CCCC3
inactive: HCT-15 colon 28.7% | HT29 colon 11.3% | SNB-75 CNS 37.5% | SNB-19 CNS 33.7% | U251 CNS 26.7% | PC-3 prostate 27.7% | SK-MEL-5 melanoma 15.5% | UACC-62 melanoma 26.7% | LOX IMVI melanoma 40.5% | SK-MEL-28 melanoma 73.7%

CC(C)c1ccc(C(=O)Nc2sc3c(c2C(N)=O)CCC(=O)C3)cc1
inactive: SNB-19 CNS 13%
active: HCT-15 colon -15.7% | HT29 colon 5.66% | SNB-75 CNS -88.2% | U251 CNS -3.68% | PC-3 prostate -44.7% | SK-MEL-5 melanoma -62.8% | UACC-62 melanoma -35.7% | LOX IMVI melanoma 4.43% | SK-MEL-28 melanoma 7.57%

N#Cc1c(-c2ccccc2)cc(-c2ccccc2)n(CCCC(=O)Nc2ccccc2N)c1=O
inactive: HCT-15 colon 28.1% | HT29 colon 49.5% | SNB-19 CNS 62.2% | U251 CNS 56.7% | PC-3 prostate 67.4% | SK-MEL-5 melanoma 48.4% | UACC-62 melanoma 34.2% | LOX IMVI melanoma 48% | SK-MEL-28 melanoma 65.9%
active: SNB-75 CNS -9.01%

COC(=O)c1nc(-c2ccc(C)cc2)oc1S(=O)(=O)c1cccc(OC)c1
inactive: HCT-15 colon 62% | HT29 colon 97.1% | SNB-75 CNS 83.3% | SNB-19 CNS 101% | U251 CNS 96.5% | PC-3 prostate 103% | SK-MEL-5 melanoma 97.8% | UACC-62 melanoma 92.5% | LOX IMVI melanoma 57.1% | SK-MEL-28 melanoma 99.2%

CCOC(=O)c1cc2c(n1C)-c1nc(NC(C)=O)sc1CCC2
inactive: HCT-15 colon 88.3% | HT29 colon 88% | SNB-75 CNS 71.4% | SNB-19 CNS 83.6% | U251 CNS 78.2% | PC-3 prostate 51% | SK-MEL-5 melanoma 80.4% | UACC-62 melanoma 69.5% | LOX IMVI melanoma 79.6% | SK-MEL-28 melanoma 107%

N#Cc1nc(-c2ccccc2)oc1S(=O)(=O)N1CCN(c2ccccc2)CC1
inactive: HCT-15 colon 44.2% | HT29 colon 86.5% | SNB-75 CNS 66.7% | SNB-19 CNS 99.6% | U251 CNS 98.9% | PC-3 prostate 94.9% | SK-MEL-5 melanoma 90% | UACC-62 melanoma 84.4% | LOX IMVI melanoma 39.7% | SK-MEL-28 melanoma 106%
